Test results published in PubChem BioAssay.
“And” between values parts separate entries of the source, which are not always exact repeats. Equal values may be shown once. The source made the active and inactive calls. Unless noted, no stated cut-off is given here; in the data, active means parasite load remaining mostly below about 12% (no sharp cut-off); inactive means mostly above about 10%.

Tests used:
[1] = yeast 75Q aggregation reduction – 75Q-TubU reporter (AID 1593); details: Yeast 75Q polyglutamine aggregation reporter
[2] = blockers of cytochrome c efflux from mitochondria – biochemical, purified mitochondria (AID 1603); details: stronger effect = lower value;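 further: mouse liver mitochondria challenged with calcium chloride; signal normalized to the plate average as 100%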
[3] = polyglutamine aggregate formation blockers (AID 1604); details: polyglutamine-induced protein aggregation inhibition assay; stronger effect = higher value; tested at 2.5 µM
[4] = P. berghei load reduction in hepatocytes – cell-based, HepG2, luciferase luminescence, HepG2 viability, primary screen (AID 624349);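 further: 100% = mean of DMSO negative control wells on the same plate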; details: P. berghei liver stage in HepG2, luciferase luminescence, concentration not given here; parasite load remaining: stronger effect = lower value; viability: measured here: HepG2 viability without parasites
[5] = Wnt pathway potentiators raising nuclear beta-catenin – imaging, WNT3A-conditioned medium, mouse C2C12, NPC library, primary screen (AID 1117326; in the data active means nuclear beta-catenin stimulation mostly above about 4.2%, no sharp cut-off; inactive means mostly below about 10%); details: stronger effect = higher value
[6] = stimulators of insulin release from INS-1E, primary screen, cell-based, 5 mM glucose, NPC library (AID 1117329;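 active means compound raises insulin release from rat beta cells at 5 mM glucose, no numeric limit stated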); details: rat INS-1E insulin secretion, at 10 µM, stronger effect = higher value
[7] = growth inhibition of GSK3B-pretreated HCT116 cells – cell-based, CellTiter-Glo, 0.2 to 20 µM (AID 1117336;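 active means compounds lowering colon cancer cell viability after pretreatment blocking the GSK3B kinase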); details: HCT116 viability after GSK3B inhibitor, at 20 µM, stronger effect = higher value
[8] = inhibition of endothelial tube formation, primary screen, imaging, VEGF stimulated, CD31 staining, tube area, NPC library (AID 1117340;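 active means compound that reduces growth-factor-driven endothelial tube area in a mixed cell culture, no cutoff stated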); details: VEGF-stimulated ADSC/ECFC co-culture, at 10 µM, stronger effect = higher value
[9] = GLP1 release stimulators, primary, NCI-H716, NPC library (AID 1117341;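 active means compound raises GLP1 secretion from the human gut endocrine cells, with no numeric limit stated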); details: NCI-H716 cells, at 10 µM, stronger effect = higher value
[10] = HCT116 colon cancer cell growth inhibition, primary screen, CellTiter-Glo luminescence, NPC library (AID 1117342;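 active means compounds that lower survival of HCT116 colon cancer cells in the luminescence readout, no numeric limit stated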); details: at 20 µM (top of the series)
[11] = reduced SW480 viability measured with CellTiter-Glo, NPC library, primary (AID 1117343;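 active means compounds that lower viability of the colon cancer cells in the luminescence readout, with no numeric limit stated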); details: CellTiter-Glo luminescence; at 20 µM (top of the series)
[12] = NPC library primary testing for decreased DLD-1 cell viability via CellTiter-Glo (AID 1117346;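 active means compounds that lower survival of DLD-1 colon cancer cells in the luminescence readout, no cutoff given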); details: DLD-1 viability, CellTiter-Glo luminescence; at 20 µM (top of the series)
[13] = target: 6-phosphogluconate dehydrogenase, decarboxylating (Homo sapiens) (UniProt P52209); assay: inhibition of human phosphogluconate dehydrogenase – biochemical, recombinant enzyme, NADPH absorbance, primary screen (AID 1159550;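 active means at least 20% inhibition of 6-phosphogluconate dehydrogenase activity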); details: recombinant 6PGD, NADPH absorbance 341 nm; at 10 µM; stronger effect = higher value
[14] = EMT-state selective cytotoxicity in co-culture – imaging, PC-3E GFP, TEM4-18 mCherry, primary screen (AID 1345086;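 active means compounds killing one labelled cell type while sparing the other, by normalised counts and ratio limits, not self-fluorescent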;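 on all read-outs here: cells exposed to compound for 72 h before imaging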;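 on red/green cell ratio (normalised): normalised mesenchymal count divided by normalised epithelial count so high means epithelial killing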); details: PC-3E GFP / TEM4-18 mCherry co-culture, imaging cell counts, at 1 µM; for red/green cell ratio (normalised): actives lie on both sides
[15] = system: Aerobactin synthetase IucA (Klebsiella pneumoniae hvKP1); assay: IucA enzyme inhibition, primary screen, biochemical, Spectrum library (AID 1346200; call rule not given here;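 further: 100% = wells without compound and 0% = wells lacking enzyme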); details: malachite green pyrophosphate, A620, at 8 µM, stronger effect = lower value
[16] = viability loss with induced miR-34 in A549 – imaging, A549 dox-inducible miR-34, nuclei and caspase counts, primary screen (AID 1347080;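 active means compounds whose cell count with miR-34 switched on is under 0.7 times the count with it off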); details: A549 miR-34 inducible, Hoechst nuclei count, 48 h
[17] = MELAS cybrid and Rieske KO viability enhancers – cell-based, MELAS cybrids, Rieske KO mouse fibroblasts, CellTiter-Glo, primary screen (AID 1508586;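 active means mean z-score across replicates of 1.96 or higher in either the MELAS or the Rieske mutant cell line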;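 further: z relative to plate mean and SD of compound and empty wells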); details: low glucose
[18] = target: NAD(+) hydrolase SARM1 (Homo sapiens) (UniProt Q6SZW1); assay: blocking NAD cleavage by SARM1 SAM-TIR – cell lysate, NAD-Glo luminescence (AID 1508614;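 active means compound whose remaining NAD level is above about 45 nM, limit read from the data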); details: SAM-TIR HEK293T lysate NADase, at 1 µM, stronger effect = higher value
[19] = target: Mitogen-activated protein kinase 7 (Homo sapiens) (UniProt Q13164); assay: Gal4-ERK5 driven luciferase induction – cell-based, HTS, primary screen (AID 1508626;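 active means luciferase signal above three times the same-plate solvent-only control wells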;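 further: luciferase driven by Gal4-ERK5 fusion binding five Gal4 sites before minimal TATA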); details: HeLa Gal4-ERK5 transactivation, 18 h, at 5 µM, stronger effect = higher value
[20] = galactose survival enhancers in mitochondrial complex I cybrids – cell-based, galactose medium, ATP luminescence, primary screen (AID 1645843;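 active means z-score of at least 1.8 in each of two replicates, scored against plate mean and spread of sample wells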;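 further: positive z means more ATP and so rescue of galactose-driven cybrid death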); details: complex I mutant cybrid cells, 72 h, stronger effect = higher value
[21] = measured here: epithelial PC-3E GFP cell survival
[22] = measured here: mesenchymal TEM4-18 mCherry cell survival
[23] = measured here: relative caspase fold change +Dox/-Dox
[24] = measured here: total cells with miR-34 induction, stronger effect = lower value
[25] = measured here: total cells without miR-34 induction
[26] = MELAS cybrid survival, CellTiter-Glo 48 h, stronger effect = higher value
[27] = Rieske KO mouse fibroblast survival, CellTiter-Glo 72 h

Sequence of NAD(+) hydrolase SARM1 (Homo sapiens) (Q6SZW1 whole entry, looked up, the tested form may be a part): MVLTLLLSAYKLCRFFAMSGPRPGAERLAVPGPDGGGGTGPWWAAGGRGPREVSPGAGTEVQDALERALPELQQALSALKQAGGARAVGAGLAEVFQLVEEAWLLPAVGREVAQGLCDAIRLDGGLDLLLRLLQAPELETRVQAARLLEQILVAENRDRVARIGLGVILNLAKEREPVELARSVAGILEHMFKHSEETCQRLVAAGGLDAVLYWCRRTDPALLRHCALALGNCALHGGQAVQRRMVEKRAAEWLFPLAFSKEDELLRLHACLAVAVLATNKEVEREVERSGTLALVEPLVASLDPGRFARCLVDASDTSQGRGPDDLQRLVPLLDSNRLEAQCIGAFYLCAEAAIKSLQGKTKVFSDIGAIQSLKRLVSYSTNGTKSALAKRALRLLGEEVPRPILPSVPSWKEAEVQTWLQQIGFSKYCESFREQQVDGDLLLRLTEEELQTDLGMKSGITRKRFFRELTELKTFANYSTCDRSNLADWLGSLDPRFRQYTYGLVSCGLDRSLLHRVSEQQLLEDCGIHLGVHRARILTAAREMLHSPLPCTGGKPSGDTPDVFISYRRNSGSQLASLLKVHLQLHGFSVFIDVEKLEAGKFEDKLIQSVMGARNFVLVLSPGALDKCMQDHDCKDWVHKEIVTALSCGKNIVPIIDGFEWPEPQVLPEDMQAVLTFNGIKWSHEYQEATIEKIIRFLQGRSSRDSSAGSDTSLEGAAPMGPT
Sequence of 6-phosphogluconate dehydrogenase, decarboxylating (Homo sapiens) (P52209 whole entry, looked up): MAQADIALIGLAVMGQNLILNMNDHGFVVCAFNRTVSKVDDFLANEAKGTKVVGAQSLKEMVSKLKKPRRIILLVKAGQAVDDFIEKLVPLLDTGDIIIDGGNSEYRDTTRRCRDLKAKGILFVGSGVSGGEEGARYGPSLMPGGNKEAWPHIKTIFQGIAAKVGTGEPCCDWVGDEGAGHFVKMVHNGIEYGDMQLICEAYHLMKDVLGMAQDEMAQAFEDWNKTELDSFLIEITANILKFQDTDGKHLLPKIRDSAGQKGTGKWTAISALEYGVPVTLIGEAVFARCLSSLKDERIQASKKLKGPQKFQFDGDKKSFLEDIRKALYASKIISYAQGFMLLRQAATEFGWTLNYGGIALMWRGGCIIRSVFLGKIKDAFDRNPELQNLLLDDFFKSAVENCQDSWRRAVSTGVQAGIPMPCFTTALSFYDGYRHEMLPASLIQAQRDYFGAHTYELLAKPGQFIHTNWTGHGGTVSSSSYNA
Sequence of Mitogen-activated protein kinase 7 (Homo sapiens) (Q13164 whole entry, looked up, the tested form may be a part): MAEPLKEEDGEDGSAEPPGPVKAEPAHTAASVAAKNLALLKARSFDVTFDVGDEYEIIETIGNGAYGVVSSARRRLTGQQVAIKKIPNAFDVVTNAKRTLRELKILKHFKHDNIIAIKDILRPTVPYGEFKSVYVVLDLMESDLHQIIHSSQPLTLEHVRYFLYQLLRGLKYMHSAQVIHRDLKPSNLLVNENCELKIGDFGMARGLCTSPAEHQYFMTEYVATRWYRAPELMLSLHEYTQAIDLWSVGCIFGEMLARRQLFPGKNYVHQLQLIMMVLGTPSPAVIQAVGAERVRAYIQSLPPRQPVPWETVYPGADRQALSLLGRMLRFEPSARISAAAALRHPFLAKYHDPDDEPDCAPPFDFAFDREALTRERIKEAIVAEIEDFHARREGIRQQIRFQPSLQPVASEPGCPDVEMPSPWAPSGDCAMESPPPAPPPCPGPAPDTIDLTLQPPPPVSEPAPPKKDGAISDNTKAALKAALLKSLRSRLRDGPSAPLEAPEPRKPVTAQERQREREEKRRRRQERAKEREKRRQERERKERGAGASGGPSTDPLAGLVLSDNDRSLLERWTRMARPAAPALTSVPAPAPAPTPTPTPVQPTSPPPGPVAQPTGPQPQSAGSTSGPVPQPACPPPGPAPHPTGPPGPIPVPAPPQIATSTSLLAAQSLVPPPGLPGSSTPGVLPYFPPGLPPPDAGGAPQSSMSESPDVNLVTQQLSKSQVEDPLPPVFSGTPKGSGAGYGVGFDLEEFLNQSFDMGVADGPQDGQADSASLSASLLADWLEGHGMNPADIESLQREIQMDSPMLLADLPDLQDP

SMILES: N[C@@H](Cc1ccc(N(CCCl)CCCl)cc1)C(=O)O
- score [1]: 1.14
- cytochrome c release ratio [2]: 0.77
- inhibition of aggregation [3]: 49.4%
- parasite load remaining [4]: 85.5% (inactive) and 46.9% (inactive)
- viability [4]: 102% and 79%
- nuclear beta-catenin stimulation ([5]; at 10 µM): 5.3% (inactive)
- nuclear beta-catenin stimulation ([5]; stimulation, at 2 µM): -1.1%
- insulin secretion stimulation [6]: -2.1% (inactive)
- viability decrease [7]: 57.9% (active)
- tube area decrease [8]: 89.6% (active)
- GLP1 secretion stimulation [9]: 0.9% (inactive)
- inhibition of viability [10]: 11.2% (inactive)
- viability decrease (inhibition) [11]: 8.5% (inactive)
- viability decrease (inhibition) [12]: 8.7% (inactive)
- inhibition [13]: -5.9% (inactive)
- red/green cell ratio (normalised) [14]: 0.83 (inactive)
- normalised cell number [14, 21]: 0.94
- normalised cell number [14, 22]: 0.77
- activity remaining [15]: 104% (inactive)
- fold change ([16]; stronger effect = lower value): 0.909 (inactive) and 0.963 (inactive)
- fold change [16, 23]: 1.01 and 1.57
- cell count [16, 24]: 3400 and 2500
- cell count [16, 25]: 3740 and 2600
- z-score [17, 26]: 0.0989 (inactive)
- z-score [17, 27]: -1.05
- remaining NAD [18]: 10 nM (inactive)
- luciferase signal [19]: 40 AU (inactive)
- z-score [20]: -1.76 (inactive)

SMILES: CC(C)(C)NCC(O)c1ccccc1Cl (stereo not drawn)
- score [1]: 1.29
- cytochrome c release ratio [2]: 0.96
- inhibition of aggregation [3]: 72.5%
- parasite load remaining [4]: 85.5% (inactive) and 23.5% (inactive)
- viability [4]: 91.9% and 68.5%
- nuclear beta-catenin stimulation ([5]; at 10 µM): -0.7% (inactive)
- nuclear beta-catenin stimulation ([5]; stimulation, at 2 µM): -0.7%
- insulin secretion stimulation [6]: -1.2% (inactive)
- viability decrease [7]: -32.4% (inactive)
- tube area decrease [8]: 5.2% (inactive)
- GLP1 secretion stimulation [9]: 0.9% (inactive)
- inhibition of viability [10]: -0.17% (inactive)
- viability decrease (inhibition) [11]: -2.1% (inactive)
- viability decrease (inhibition) [12]: -14.4% (inactive)
- inhibition [13]: 14% (inactive)
- red/green cell ratio (normalised) [14]: 0.9 (inactive)
- normalised cell number [14, 21]: 1.07
- normalised cell number [14, 22]: 0.97
- activity remaining [15]: 102% (inactive)
- fold change ([16]; stronger effect = lower value): 0.985 (inactive) and 0.856 (inactive)
- fold change [16, 23]: 1.26 and 1.33
- cell count [16, 24]: 10200 and 9170
- cell count [16, 25]: 10400 and 10700
- z-score [17, 26]: -0.495 (inactive) and -0.187 (inactive)
- z-score [17, 27]: 0.0224 and -0.446
- remaining NAD [18]: 10 nM (inactive)
- luciferase signal [19]: 24 AU (inactive)
- z-score [20]: 0.29 (inactive) and 0.245 (inactive)

SMILES: CC(=O)[O][Hg][c]1ccccc1
- score [1]: -0.45
- cytochrome c release ratio [2]: 1.06
- inhibition of aggregation [3]: -25.5%
- parasite load remaining [4]: 3.54% (inactive) and -0.265% (inactive)
- viability [4]: 23.1% and 0.225%
- nuclear beta-catenin stimulation ([5]; at 10 µM): 14.5% (inactive)
- nuclear beta-catenin stimulation ([5]; stimulation, at 2 µM): 13.2%
- insulin secretion stimulation [6]: 15.9% (inactive)
- viability decrease [7]: 103% (active)
- tube area decrease [8]: 110% (active)
- GLP1 secretion stimulation [9]: 49.8% (active)
- inhibition of viability [10]: 103% (active)
- viability decrease (inhibition) [11]: 144% (active)
- viability decrease (inhibition) [12]: 105% (active)
- inhibition [13]: -9.01% (inactive)
- activity remaining [15]: -6.18% (active)
- fold change ([16]; stronger effect = lower value): 0.775 (inactive)
- fold change [16, 23]: 1.65
- cell count [16, 24]: 334
- cell count [16, 25]: 432
- remaining NAD [18]: 63 nM (active)
- luciferase signal [19]: 32 AU (inactive)
